Laboratory results as given in the supplement of paper PMC11417369.
Whole data set: some 25,000 sequences, median “ln(normalized median fluorescence intensity)” near 9.7, cut for the highest 2% near 11. This excerpt belongs to a sample that is enriched for the highest values.

Test system: PfAP2-HC AP2 domain (GST-tagged)
Test: gcPBM binding intensity (ln(normalized median fluorescence intensity)); higher = stronger DNA binding
Summary of the method: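 Binding intensity is the highest Masliner-normalised natural-log median intensity over replicate spots in either probe orientation. To obtain it, GST-tagged P. falciparum DNA-binding domains made in E. coli were incubated for 1 h on an Agilent 4 × 180k array of primer-extended double-stranded 36-bp intergenic genomic probes plus negative controls. Detection used Alexa488 anti-GST antibody with scanning at 488 nm.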

| Sequence | gcPBM binding intensity (ln) |
| --- | --- |
| AGTATACACGAACACACACACACATATATAAATATA [CACACA_site6913] | 10.7 |
| AAATAAAATACATATAAACACACATATAAACCAACA [CACACA_site8789] | 10.2 |
| AAAATTAAAACCTACACACACATTTAAAAAAAAAAA [CACACA_site3068] | 10.1 |
| TATATATATATACCAACACACATACATATATATATA [CACACA_site8530] | 9.99 |
| ATCTTATATTATCACACACACACGCACAAAACAGAA [CACACA_site1463] | 10.3 |
| ACCTATTTCAAACACACACACACACTAGCAAACATA [CACACA_site4695] | 10.9 |
| TTTCATTTCACAGACACACACACACCCTATATTTCC [CACACA_site3906] | 11.2 |
| AATAACCACGGACACACACACATATATATATATATA [CACACA_site5873] | 10.9 |
| AAATAAATAATATGTAAACACACAAAAAATAAAAAT [CACACA_site8307] | 10.3 |
| TTATAACTTTTCACAAGTACATATATATATGTATAA [XGTACX_site2306] | 9.53 |
| TTTTTTTAAAACAAAAAAAAAAAAAAAAAAAAAAAA [TGCATGCA_negctrl_site418] | 8.22 |
| TTATACGATAATATGACACACAATACAAAAATGTAA [CACACA_site1918] | 9.86 |
| TTAAAAATAAAAAATACACACTCTAGTCCATGTAAC [CACACA_site3640] | 10.1 |
| AAAAAAAAAAAAGAAACACACATATATATATATATA [CACACA_site140] | 9.68 |
| ATTATTTAAAAAAAATGTACATAATAAATATGAACG [XGTACX_site4010] | 9.58 |
| AAATATAAAGTGCACACACACAAAAAAAGAAAAAAA [CACACA_site6452] | 10.2 |
| ATCATTTGCTCACGCACACACACATAAAAAGAAAAA [CACACA_site4349] | 10.2 |
| TATTTAATGTGATACTTATATTATTTTATGATTAAA [GTGCAC_negctrl_site25] | 9.49 |
| ACTGTACTATAAAATACACACATATAAATATAAATA [CACACA_site3009] | 9.99 |
| CCCACTAAAAAACACACACACACACCCATATATATA [CACACA_site6140] | 11 |
| TAAAGGCAAACAAACACACACACATATATACCTATA [CACACA_site7078] | 10.6 |
| ACTTGTAAGAAACACACACACACACCGATATATATA [CACACA_site4594] | 11.2 |
| CACACCCACAGACACACACACACATATATATATATA [CACACA_site363] | 10.8 |

| Sequence | gcPBM binding intensity (ln) |
| --- | --- |
| TCATTTTATTTTTTCACACACACATCTATATTTATA [CACACA_site7547] | 10.2 |
| AAAAAAAAAAGACACACACACACACTAATACATACA [CACACA_site6473] | 11.4 |
| TATGTTTTTCGGTATGCATGCATATGCTTAATAATA [TGCATGCA_site184] | 9.55 |
| TAAAAAAAAAAAAATACACACACACCGATATATATA [CACACA_site8498] | 10.7 |
| ATACACAAAATTATTAAATCAATAAATATATGGTTT [CACACA_negctrl_site353] | 9.57 |
| TAAAATTTTTTTGTTTGTACATATATATATATAATA [XGTACX_site5609] | 9.53 |
| TTATTTATTTATTATAGTTCACTTGAAAATACAAGA [CACACA_negctrl_site1480] | 9.38 |
| ATAATAAGCAGACACACACACACAAAAAAAAAAAAA [CACACA_site6477] | 11 |
| TCATTTTATTTTTTCACACACACATATATATATATA [CACACA_site3333] | 10.2 |
| AAACAACATGGACACGCACACACAAAAAAAGCATGC [CACACA_site73] | 10.7 |
| AATAAATATAAATACACACCCATATATATATATATA [CACACA_site5436] | 9.67 |
| AAAAAAAAAAAAAACACACACATATAAATATAAATA [CACACA_site6972] | 10.4 |
| AATATTTATAAATTTACACACACACCCGTGAACATA [CACACA_site1910] | 10.2 |
| AATACAATTTATAACACACACACAAGAATACCTATA [CACACA_site6705] | 11.1 |
| AAAACAAACAGACACACACACATATTTATATTTATA [CACACA_site7681] | 11 |
| TATATATATATATAAACACACATAAATATAAATATA [CACACA_site1121] | 9.88 |
| AAGGATCACGCACAAACACACATATTTATATTTATA [CACACA_site6405] | 9.95 |
| AGAAAAGAAATTAGTTGTACTCTGATGAATTATCCT [XGTACX_site6284] | 9.5 |
| ATAGAAATATATATATGTACATATAGATAAATCTAT [XGTACX_site7833] | 9.75 |
| TAAAATATAAGACACACACACATATATTTATATATC [CACACA_site6248] | 10.5 |
| TTTAATCAAATTAAAAGTACAGAATTGTTCATGTAG [XGTACX_site1229] | 9.53 |
| GTGTAATTTATTGTGTTGCACTTTTTTTTTTTTTTT [GTGCAC_site9644] | 9.84 |
